Assay results: publication PMC7862700, “An all-to-all approach to the identification of sequence-specific readers for epigenetic DNA modifications on cytosine”

Columns and labels:
Assay in all cases: DAPPL (digital affinity profiling via proximity ligation, sequencing); 10 mM Tris-HCl pH 7.5, 50 mM NaCl, 1 mM DTT, 4% glycerol, room temperature, 30 min; GST-TFs on glutathione beads, 16-mer random dsDNA library, 0.1% formaldehyde crosslink after washing; high values mean tight binding
FLI1 = target: T1, FLI1 (Homo sapiens, UniProt Q01543 1-452); conditions: protein: recombinant; tags: N-terminal GST; dsDNA, one strand shown
T1 sequence: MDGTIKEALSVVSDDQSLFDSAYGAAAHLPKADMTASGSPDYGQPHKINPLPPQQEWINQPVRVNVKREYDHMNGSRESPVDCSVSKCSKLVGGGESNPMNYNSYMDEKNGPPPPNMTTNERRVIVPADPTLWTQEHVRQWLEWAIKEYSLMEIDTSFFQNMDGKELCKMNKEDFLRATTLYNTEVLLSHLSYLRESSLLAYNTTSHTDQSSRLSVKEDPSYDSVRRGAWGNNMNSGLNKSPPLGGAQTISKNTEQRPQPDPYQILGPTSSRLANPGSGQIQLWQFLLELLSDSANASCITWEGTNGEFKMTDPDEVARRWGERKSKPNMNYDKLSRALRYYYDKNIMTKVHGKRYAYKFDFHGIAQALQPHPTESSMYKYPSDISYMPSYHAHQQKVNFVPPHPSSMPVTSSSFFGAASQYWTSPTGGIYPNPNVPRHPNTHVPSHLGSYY
How it was run: (§1)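 Human transcription factors carrying a GST fusion were produced in yeast, bound to glutathione beads, tagged with DNA barcodes and pooled together with a tag-only sample. Each pool was held with 200 nmole of a random double-stranded 16-mer DNA library in Tris/NaCl/DTT/glycerol buffer for 30 min at room temperature, then washed, crosslinked in 0.1% formaldehyde, proximity-ligated with BsaI/T4 ligase (1 h, 37 °C), PCR-amplified and sequenced on an Illumina NextSeq500. Binding signal is the read frequency of each hexamer for a given factor divided by its frequency in the tag-only sample.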

ELK1 = target: T2, ELK1 (Homo sapiens, UniProt P19419 1-428); conditions: protein: recombinant; tags: N-terminal GST; dsDNA, one strand shown
T2 sequence: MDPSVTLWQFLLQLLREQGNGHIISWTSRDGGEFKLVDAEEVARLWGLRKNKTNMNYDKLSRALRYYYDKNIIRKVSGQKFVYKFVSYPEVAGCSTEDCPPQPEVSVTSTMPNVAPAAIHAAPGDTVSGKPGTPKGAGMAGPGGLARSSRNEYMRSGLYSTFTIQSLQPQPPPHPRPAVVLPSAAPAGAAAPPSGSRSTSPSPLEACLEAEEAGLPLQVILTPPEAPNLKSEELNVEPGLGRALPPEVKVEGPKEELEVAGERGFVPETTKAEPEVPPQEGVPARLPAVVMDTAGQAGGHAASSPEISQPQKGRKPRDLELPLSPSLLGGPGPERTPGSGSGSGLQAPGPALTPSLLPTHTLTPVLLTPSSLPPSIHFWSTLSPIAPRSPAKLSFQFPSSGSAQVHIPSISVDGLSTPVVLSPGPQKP
How it was run: as §1

GABPA = target: T3, GABPA (Homo sapiens, UniProt Q06546 1-454); conditions: protein: recombinant; tags: N-terminal GST; dsDNA, one strand shown
T3 sequence: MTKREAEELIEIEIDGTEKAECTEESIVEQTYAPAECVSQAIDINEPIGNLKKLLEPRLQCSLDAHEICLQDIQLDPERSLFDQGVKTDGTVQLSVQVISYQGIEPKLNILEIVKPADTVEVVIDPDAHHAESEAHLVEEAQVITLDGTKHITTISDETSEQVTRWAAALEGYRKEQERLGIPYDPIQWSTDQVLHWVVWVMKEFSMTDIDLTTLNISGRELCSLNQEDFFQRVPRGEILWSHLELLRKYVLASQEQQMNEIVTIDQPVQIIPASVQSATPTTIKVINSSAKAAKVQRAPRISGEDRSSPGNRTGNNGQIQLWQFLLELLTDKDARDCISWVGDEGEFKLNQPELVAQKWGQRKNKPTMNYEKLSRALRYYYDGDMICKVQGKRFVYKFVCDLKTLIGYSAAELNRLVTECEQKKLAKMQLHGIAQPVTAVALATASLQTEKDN
How it was run: as §1

ERG = target: T4, ERG (Homo sapiens, UniProt P11308 1-479); conditions: protein: recombinant; tags: N-terminal GST; dsDNA, one strand shown
T4 sequence: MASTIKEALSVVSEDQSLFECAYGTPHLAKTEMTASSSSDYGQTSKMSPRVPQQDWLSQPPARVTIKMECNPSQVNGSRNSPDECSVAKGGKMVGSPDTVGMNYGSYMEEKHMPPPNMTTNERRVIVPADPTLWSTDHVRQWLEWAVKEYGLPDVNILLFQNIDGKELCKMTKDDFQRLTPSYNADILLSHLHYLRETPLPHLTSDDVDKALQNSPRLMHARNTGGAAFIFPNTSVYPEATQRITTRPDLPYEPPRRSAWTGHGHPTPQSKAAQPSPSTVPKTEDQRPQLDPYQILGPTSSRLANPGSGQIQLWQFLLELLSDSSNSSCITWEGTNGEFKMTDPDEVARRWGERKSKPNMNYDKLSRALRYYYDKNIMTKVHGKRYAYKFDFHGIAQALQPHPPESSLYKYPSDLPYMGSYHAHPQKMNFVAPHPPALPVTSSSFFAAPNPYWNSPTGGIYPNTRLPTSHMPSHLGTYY
How it was run: as §1

ELF1 = ELF1 (Homo sapiens, UniProt P32519 1-619); conditions: protein: recombinant; tags: N-terminal GST; dsDNA, one strand shown
How it was run: as §1

EHF = target: T5, EHF (Homo sapiens, UniProt Q9NZC4 1-300); conditions: protein: recombinant; tags: N-terminal GST; dsDNA, one strand shown
T5 sequence: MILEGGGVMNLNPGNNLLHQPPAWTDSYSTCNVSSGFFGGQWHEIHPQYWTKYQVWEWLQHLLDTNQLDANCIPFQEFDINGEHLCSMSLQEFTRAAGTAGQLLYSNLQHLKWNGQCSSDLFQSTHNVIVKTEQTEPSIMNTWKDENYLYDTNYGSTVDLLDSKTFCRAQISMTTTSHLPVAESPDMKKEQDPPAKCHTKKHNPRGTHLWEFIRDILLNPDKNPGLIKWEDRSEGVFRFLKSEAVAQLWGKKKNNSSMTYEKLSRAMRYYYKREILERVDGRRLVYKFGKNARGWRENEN
How it was run: as §1

SPI1 = SPI1 (Homo sapiens, UniProt P17947 1-270); conditions: protein: recombinant; tags: N-terminal GST; dsDNA, one strand shown
How it was run: as §1

SPIB = SPIB (Homo sapiens, UniProt Q01892 1-262); conditions: protein: recombinant; tags: N-terminal GST; dsDNA, one strand shown
How it was run: as §1

ELK3 = target: T6, ELK3 (Homo sapiens, UniProt P41970 1-407); conditions: protein: recombinant; tags: N-terminal GST; dsDNA, one strand shown
T6 sequence: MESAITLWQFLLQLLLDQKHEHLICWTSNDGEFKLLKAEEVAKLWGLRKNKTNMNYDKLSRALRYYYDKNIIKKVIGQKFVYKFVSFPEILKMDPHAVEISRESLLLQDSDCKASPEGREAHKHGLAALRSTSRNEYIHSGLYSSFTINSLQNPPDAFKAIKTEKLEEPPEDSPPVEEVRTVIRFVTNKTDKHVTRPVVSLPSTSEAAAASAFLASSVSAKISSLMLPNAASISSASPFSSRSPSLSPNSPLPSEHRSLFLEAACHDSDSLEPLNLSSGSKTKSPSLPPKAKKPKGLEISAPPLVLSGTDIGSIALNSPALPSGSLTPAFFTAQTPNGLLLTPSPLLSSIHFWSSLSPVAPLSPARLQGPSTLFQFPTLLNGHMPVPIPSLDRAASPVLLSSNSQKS
How it was run: as §1

FEV = target: T7, FEV (Homo sapiens, UniProt Q99581 1-238); conditions: protein: recombinant; tags: N-terminal GST; dsDNA, one strand shown
T7 sequence: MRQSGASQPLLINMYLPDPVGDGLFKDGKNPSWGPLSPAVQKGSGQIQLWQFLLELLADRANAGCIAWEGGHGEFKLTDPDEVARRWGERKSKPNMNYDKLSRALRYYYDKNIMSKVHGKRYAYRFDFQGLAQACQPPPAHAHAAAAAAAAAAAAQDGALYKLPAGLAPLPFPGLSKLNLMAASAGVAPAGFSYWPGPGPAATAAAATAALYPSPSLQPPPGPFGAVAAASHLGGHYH
How it was run: as §1

ETV5 = ETV5 (Homo sapiens, UniProt P41161 1-510); conditions: protein: recombinant; tags: N-terminal GST; dsDNA, one strand shown
How it was run: as §1

HSF1 = HSF1 (Homo sapiens, UniProt Q00613 1-529); conditions: protein: recombinant; tags: N-terminal GST; chain copies: 3; dsDNA, one strand shown
How it was run: as §1

SPIC = target: T8, SPIC (Homo sapiens, UniProt Q8N5J4 1-248); conditions: protein: recombinant; tags: N-terminal GST; dsDNA, one strand shown
T8 sequence: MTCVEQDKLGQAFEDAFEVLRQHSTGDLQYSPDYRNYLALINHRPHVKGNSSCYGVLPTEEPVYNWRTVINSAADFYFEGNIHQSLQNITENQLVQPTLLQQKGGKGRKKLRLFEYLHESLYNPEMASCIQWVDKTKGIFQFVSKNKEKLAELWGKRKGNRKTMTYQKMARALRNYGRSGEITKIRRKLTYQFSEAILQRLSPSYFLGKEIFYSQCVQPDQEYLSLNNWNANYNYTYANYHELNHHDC
How it was run: as §1

ELF4 = ELF4 (Homo sapiens, UniProt Q99607 1-663); conditions: protein: recombinant; tags: N-terminal GST; dsDNA, one strand shown
How it was run: as §1

ELK4 = target: T9, ELK4 (Homo sapiens, UniProt P28324-2 1-405); conditions: protein: recombinant; tags: N-terminal GST; dsDNA, one strand shown
T9 sequence: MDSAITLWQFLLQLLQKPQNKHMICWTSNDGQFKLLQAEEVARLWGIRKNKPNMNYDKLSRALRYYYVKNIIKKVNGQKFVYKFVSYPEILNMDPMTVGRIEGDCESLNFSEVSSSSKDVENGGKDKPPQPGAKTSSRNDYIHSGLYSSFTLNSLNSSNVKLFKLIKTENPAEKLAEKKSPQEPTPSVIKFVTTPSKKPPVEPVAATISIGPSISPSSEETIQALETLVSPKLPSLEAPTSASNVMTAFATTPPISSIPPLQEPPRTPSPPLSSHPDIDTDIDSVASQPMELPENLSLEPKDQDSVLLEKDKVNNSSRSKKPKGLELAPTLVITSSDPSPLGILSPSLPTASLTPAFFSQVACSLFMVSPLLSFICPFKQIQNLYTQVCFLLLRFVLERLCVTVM
How it was run: as §1

ELF3 = target: T10, ELF3 (Homo sapiens, UniProt P78545 1-371); conditions: protein: recombinant; tags: N-terminal GST; dsDNA, one strand shown
T10 sequence: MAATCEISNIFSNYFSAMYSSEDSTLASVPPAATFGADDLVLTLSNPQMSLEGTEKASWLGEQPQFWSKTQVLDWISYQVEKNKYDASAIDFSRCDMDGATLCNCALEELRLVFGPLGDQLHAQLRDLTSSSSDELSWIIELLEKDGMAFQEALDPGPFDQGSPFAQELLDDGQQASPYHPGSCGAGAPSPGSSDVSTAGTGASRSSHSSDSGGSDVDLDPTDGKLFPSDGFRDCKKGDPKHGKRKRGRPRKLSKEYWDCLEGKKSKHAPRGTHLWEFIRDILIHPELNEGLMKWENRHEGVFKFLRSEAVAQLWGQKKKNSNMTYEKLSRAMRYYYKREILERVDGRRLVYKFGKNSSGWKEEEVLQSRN
How it was run: as §1

CRX = CRX (Homo sapiens, UniProt O43186 1-299); conditions: protein: recombinant; tags: N-terminal GST; dsDNA, one strand shown
How it was run: as §1

ETV1 = ETV1 (Homo sapiens, UniProt P50549 1-477); conditions: protein: recombinant; tags: N-terminal GST; dsDNA, one strand shown
How it was run: as §1

ELF4, sequence (Q99607 whole entry): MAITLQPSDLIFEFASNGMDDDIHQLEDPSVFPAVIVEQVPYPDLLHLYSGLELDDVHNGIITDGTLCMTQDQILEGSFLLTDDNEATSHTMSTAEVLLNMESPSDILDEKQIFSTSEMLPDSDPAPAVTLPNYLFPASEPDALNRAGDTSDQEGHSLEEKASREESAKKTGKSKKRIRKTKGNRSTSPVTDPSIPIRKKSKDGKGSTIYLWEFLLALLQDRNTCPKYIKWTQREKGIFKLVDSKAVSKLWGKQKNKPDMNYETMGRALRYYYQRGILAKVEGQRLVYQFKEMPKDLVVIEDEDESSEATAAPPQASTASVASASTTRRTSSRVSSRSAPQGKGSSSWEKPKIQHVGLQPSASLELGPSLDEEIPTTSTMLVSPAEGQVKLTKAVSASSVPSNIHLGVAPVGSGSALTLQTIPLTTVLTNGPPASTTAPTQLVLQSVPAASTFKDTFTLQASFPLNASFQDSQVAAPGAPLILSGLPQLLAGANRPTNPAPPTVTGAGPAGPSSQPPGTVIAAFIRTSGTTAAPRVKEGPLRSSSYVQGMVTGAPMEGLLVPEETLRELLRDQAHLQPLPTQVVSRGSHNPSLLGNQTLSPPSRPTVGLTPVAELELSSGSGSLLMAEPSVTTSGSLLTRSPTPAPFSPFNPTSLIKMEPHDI
ETV1, sequence (P50549 whole entry): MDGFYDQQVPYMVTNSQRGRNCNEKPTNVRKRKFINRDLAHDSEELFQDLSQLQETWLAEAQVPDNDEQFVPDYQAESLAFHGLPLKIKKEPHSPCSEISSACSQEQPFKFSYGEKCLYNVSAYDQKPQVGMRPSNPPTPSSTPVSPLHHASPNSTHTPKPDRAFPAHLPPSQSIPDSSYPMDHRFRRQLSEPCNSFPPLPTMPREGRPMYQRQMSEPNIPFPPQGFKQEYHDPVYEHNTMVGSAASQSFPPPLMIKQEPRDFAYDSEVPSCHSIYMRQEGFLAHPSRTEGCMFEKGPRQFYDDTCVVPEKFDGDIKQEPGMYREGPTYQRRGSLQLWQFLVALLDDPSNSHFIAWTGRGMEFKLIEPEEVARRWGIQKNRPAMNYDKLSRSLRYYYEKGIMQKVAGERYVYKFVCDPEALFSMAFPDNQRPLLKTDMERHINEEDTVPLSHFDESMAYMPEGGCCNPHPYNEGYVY
HSF1, sequence (Q00613 whole entry): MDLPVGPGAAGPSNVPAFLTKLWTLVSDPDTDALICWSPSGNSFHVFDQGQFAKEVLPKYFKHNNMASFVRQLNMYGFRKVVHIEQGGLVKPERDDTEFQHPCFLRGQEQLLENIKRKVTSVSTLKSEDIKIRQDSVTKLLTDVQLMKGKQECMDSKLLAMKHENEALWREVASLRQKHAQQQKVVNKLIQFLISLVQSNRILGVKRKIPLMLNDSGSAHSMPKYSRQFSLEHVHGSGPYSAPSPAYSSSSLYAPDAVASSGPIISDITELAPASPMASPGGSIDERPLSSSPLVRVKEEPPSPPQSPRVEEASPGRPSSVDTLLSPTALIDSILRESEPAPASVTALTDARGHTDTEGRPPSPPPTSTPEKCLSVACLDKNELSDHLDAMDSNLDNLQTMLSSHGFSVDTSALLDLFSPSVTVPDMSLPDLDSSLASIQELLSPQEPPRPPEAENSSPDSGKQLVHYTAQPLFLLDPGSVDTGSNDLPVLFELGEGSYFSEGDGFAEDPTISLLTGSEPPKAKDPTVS
ELF1, sequence (P32519 whole entry): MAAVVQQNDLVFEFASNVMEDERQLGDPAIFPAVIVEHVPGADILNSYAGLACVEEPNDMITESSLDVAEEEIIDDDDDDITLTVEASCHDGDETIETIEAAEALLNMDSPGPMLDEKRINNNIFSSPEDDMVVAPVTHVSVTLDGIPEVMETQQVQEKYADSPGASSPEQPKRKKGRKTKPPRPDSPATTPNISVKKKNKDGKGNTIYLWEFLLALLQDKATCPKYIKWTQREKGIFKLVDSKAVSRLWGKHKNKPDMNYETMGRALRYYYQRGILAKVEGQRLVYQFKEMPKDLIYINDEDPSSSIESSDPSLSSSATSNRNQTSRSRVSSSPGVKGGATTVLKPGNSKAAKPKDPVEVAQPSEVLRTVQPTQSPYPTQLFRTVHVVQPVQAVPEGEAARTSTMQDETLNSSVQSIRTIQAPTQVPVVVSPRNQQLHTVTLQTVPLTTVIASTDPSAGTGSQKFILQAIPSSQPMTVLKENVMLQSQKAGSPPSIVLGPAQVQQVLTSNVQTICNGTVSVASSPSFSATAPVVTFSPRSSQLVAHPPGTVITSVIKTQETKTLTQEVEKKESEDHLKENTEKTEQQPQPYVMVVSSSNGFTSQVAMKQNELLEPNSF
CRX, sequence (O43186 whole entry): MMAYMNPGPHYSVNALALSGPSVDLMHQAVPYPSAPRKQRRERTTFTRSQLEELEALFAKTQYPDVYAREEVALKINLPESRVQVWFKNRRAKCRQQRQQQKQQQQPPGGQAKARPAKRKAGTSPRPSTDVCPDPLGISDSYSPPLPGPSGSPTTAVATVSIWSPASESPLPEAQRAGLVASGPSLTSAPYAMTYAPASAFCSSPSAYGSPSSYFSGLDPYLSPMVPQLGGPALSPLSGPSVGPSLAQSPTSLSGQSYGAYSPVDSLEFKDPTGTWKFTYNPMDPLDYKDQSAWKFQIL
SPIB, sequence (Q01892 whole entry): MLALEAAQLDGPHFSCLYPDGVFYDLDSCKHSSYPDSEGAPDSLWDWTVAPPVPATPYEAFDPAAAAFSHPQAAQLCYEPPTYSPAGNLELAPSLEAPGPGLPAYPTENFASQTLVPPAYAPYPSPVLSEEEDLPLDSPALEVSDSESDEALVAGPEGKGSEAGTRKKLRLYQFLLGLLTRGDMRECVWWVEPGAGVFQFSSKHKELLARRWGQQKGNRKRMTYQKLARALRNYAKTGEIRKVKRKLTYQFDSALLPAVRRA
ETV5, sequence (P41161 whole entry): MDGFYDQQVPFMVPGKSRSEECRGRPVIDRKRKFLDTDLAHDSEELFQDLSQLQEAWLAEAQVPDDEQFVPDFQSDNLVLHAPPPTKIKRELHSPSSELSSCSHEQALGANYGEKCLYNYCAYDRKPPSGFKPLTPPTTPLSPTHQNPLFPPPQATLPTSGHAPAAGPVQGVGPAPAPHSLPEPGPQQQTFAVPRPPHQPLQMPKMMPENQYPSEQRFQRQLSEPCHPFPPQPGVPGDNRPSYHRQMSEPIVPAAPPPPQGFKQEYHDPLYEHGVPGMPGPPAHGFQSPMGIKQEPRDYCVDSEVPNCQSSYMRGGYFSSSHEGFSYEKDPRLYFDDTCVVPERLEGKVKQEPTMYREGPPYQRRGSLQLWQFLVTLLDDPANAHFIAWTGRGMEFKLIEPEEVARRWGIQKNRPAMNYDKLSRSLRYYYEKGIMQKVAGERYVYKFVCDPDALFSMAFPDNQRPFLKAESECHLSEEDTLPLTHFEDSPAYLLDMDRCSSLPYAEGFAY

TAGCAT
binding signal (FLI1): 1.16 fold enrichment (6-mer frequency, TF over GST control) | binding signal (ELK1): 1.15 fold enrichment (6-mer frequency, TF over GST control) | binding signal (GABPA): 1.05 fold enrichment (6-mer frequency, TF over GST control) | binding signal (ERG): 1.11 fold enrichment (6-mer frequency, TF over GST control) | binding signal (ELF1): 1.17 fold enrichment (6-mer frequency, TF over GST control) | binding signal (EHF): 1.14 fold enrichment (6-mer frequency, TF over GST control) | binding signal (SPI1): 1.07 fold enrichment (6-mer frequency, TF over GST control) | binding signal (SPIB): 1.05 fold enrichment (6-mer frequency, TF over GST control) | binding signal (ELK3): 1.13 fold enrichment (6-mer frequency, TF over GST control) | binding signal (FEV): 1.13 fold enrichment (6-mer frequency, TF over GST control) | binding signal (ETV5): 1.09 fold enrichment (6-mer frequency, TF over GST control) | binding signal (HSF1): 1.38 fold enrichment (6-mer frequency, TF over GST control) | binding signal (SPIC): 1.07 fold enrichment (6-mer frequency, TF over GST control) | binding signal (ELF4): 1.16 fold enrichment (6-mer frequency, TF over GST control) | binding signal (ELK4): 1.16 fold enrichment (6-mer frequency, TF over GST control) | binding signal (ELF3): 1.15 fold enrichment (6-mer frequency, TF over GST control) | binding signal (CRX): 1.42 fold enrichment (6-mer frequency, TF over GST control) | binding signal (ETV1): 1.17 fold enrichment (6-mer frequency, TF over GST control)
